Source: PubChem BioAssay
Coupling enz: coupling enzyme interference in Giardia aldolase counter-screen; coupling enzyme system counterscreen, AmpLite Red fluorescence; activity change, negative = inhibition, % at 58.2 µM, hits read low; actives 0.67% (n = 290,000); AID 2472; in the data active = activity change below about -30%
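Compounds tested against the coupling enzymes alone at 57.5 uM final; readout was AmpLite Red fluorescence (525/598 nm) after 20 min at RT.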
ELG1 DNA repair: blocks ELG1-dependent DNA repair in HEK293T cells. HEK293T ELG1-luciferase reporter, luminescence, 16 h; DNA damage induced by 5-fluorouridine. Potency, µM (highest dose often 46.1 µM), inactives show top-dose activity change, negative = inhibition, actives largely listed as inhibitors. actives 2.3% (n = 330,000). AID 504467; note: potency is the fitted concentration of half-maximal effect; nearly all actives have a fitted effect of over 55% in size
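Step one: seed 2,000 cells per well. Step two: pin-transfer compound or DMSO alongside 5-fluorouridine. Step three: incubate 16 hr, 37 °C, 5% CO2. Step four: add ONE-Glo, wait 30 min, read luminescence.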
Gal4-VP16 FLuc: inhibits Gal4-VP16 luciferase reporter, ROR gamma counter-screen | Drosophila S2 Gal4-VP16 UAS-luciferase, luminescence, 20 h | Potency, µM (doses to about 53.6 µM), for the others: at the highest dose activity, negative = inhibition, actives largely listed as inhibitors | actives 3.5% (n = 310,000) | AID 2546;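 note: Gal4-VP16 expression switched on by copper sulfate through the metallothionein promoter; potency is the fitted concentration of half-maximal effect; nearly all actives have a fitted effect of over 50% in size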
TSHR antag: human thyrotropin receptor antagonism; P16473; TSHR-expressing cells, TSH-stimulated cAMP HTRF, 2 h; active compounds read low; activity change, negative = inhibition, % at 11.5 µM; actives 0.2% (n = 330,000);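 active = activity change below a set negative limit, meaning inhibition stronger than a set level, cut at about -70% in these data; inconclusive = activity change between two set negative limits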
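TSHR-expressing cells, 200/well, pre-treated with compound, then stimulated with EC80 TSH (4nM final) for 2 hours at 37 deg C. cAMP measured by competitive HTRF: anti-cAMP cryptate antibody in lysis buffer plus cAMP-d2, read after 30 minutes at room temperature.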
RORgamma inh: blocks mouse ROR gamma transcriptional activity. P51450. Drosophila S2 Gal4-RORgamma UAS-luciferase reporter, 20 h. Potency, µM (titrated, usually from 53.6 µM), without a hit: at the highest dose activity change, negative = inhibition, most hits filed as inhibitors. actives 5.4% (n = 310,000); note: potency is the fitted concentration of half-maximal effect; nearly all actives have a fitted effect of over 60% in size
Target sequence (P51450 whole entry, looked up, the tested form may be a part): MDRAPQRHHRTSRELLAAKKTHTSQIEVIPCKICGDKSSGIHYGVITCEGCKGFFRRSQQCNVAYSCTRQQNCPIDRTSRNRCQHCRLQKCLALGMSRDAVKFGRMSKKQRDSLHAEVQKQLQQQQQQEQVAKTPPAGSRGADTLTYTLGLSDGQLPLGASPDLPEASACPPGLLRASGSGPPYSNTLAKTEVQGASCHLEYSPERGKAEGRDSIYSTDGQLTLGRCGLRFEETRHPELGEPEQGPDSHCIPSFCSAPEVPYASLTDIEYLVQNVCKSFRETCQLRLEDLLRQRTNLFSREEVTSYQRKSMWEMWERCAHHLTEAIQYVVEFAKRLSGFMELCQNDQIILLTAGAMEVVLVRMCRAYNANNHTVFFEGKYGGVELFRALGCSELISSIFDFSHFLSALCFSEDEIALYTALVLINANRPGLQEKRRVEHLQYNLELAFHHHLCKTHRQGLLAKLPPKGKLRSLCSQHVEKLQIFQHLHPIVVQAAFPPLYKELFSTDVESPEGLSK
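Read-out: Photinus luciferase luminescence; inhibitors lower reporter signal. Insect Schneider cells with Gal4-ROR gamma fusion under metallothionein promoter, UAS reporter; 700 uM final copper sulfate induction, 20 hr, ambient temperature.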
Active calls of the source: *; ? = inconclusive; · = no result shown; [ ] = dose if it differs, or a comment. Shown are actives, neighbours in structure and some others; about 8% of the full set was active somewhere. Unless noted, calls come from the whole dose curve; as a rule, active = well fitted curve in the direction sought with a large enough effect; inconclusive = small, poorly fitted or top-dose-only effect, or another doubt; inactive = no such curve, though single readings can be large; an effect the other way counts as inactive or inconclusive. % is set by controls: 0 for no effect and ±100 for the full control effect.

SMILES	Coupling enz	ELG1 DNA repair	Gal4-VP16 FLuc	TSHR antag	RORgamma inh
CCNC(=S)N/N=C/c1cn(Cc2ccc(F)cc2)c2ccccc12	0	-14%	1.8µM*	0	1.1µM*
CCOC(=O)c1ccccc1NC(=O)CSc1ccc(-c2ccccn2)nn1	·	2%	-3%	0	-20%
CN(c1ccccc1)S(=O)(=O)c1cccc(NS(=O)(=O)c2cccc(C(=O)O)c2)c1	·	0%	·	20	·
O=C(NCc1ccco1)/C(=C\C=C\c1ccccc1)NC(=O)c1ccccc1Br	-1	23µM*	-9%	11	8%
COc1ccc(-c2c(C)nn(-c3ccccc3)c2N)cc1OC	-2	?	0%	-3	38%
Nc1nc(=S)[nH]c2c1C1(CCCC1)Cc1ccccc1-2	·	-15%	8.9µM*	-8	6.3µM*
CC(C)OC(=O)c1sc2nc(-c3ccccc3)ccc2c1N	-2	?	?	-17	7.1µM*
CCc1ccc(C(=O)Nc2nc3ccccc3[nH]2)cc1	-2	?	4µM*	-8	2.2µM*
Cc1[nH]n2c(=O)cc(C(C)(C)C)nc2c1-c1ccccc1	-6	?	3.2µM*	-2	1.4µM*
Cn1c(=O)c2c(nc(N3CCN(Cc4ccccc4)CC3)n2CCCc2ccccc2)n(C)c1=O	2	12µM*	-3%	-7	1%
CS(=O)(=O)N1CCC2(CCCN(Cc3ccc(C#N)cc3)C2)CC1	-1	·	17%	·	1%
Cc1cccc(NC(=O)c2cccc(S(=O)(=O)N(C)c3ccccc3)c2)n1	·	-13%	·	-3	·
Cc1ccccc1NC(=O)CN1CCc2ccccc2C1	0	-4%	3%	-9	11%
O=C(Nc1ccc(Cl)c(S(=O)(=O)Nc2ccccc2Cl)c1)c1cccs1	9	-15%	2%	-32	?
CC(=O)Nc1ccc(NC(=S)NC(=O)c2oc3ccccc3c2C)cc1	0	12%	-8%	7	14%
COc1ccc([C@@H]2C[C@H]3CN(c4ccccc4)C(=O)[C@]34CCCN24)c(OC)c1OC	-1	?	5%	22	12%
CC(C)c1ccc2[nH]c(O)c(N=NC(=O)c3ccc(CSc4nncn4C)cc3)c2c1	-3	?	-1%	0	5%
Cc1ccsc1C(=O)N/N=C/C=C/c1ccccc1[N+](=O)[O-]	3	?	5.6µM*	4	5.6µM*
CC(C)(C)NC(=O)C(c1ccncc1)N(C(=O)Cn1nnc(-c2ccc(F)cc2)n1)c1ccccc1F (stereo not drawn)	-6	8%	-27%	3	13µM*
C[C@H](NC(=O)CCCOc1ccc(Cl)cc1Cl)c1nnc2ccccn12	0	?	18%	9	-3%
Cc1nc(C(=O)NNC(=O)c2cccc(Cl)c2)c(C(F)(F)F)o1	0	?	-75%	26	8.9µM*
COC(=O)c1c(N)nc(C)n1-c1ccc(OC)cc1	1	-2%	-1%	4	-9%
CCOc1ccc(/C=N/Nc2ccccn2)cc1OC	-1	?	?	4	10µM*
CCCCCCc1c(C)nc(-n2[nH]c(C)c(CCO)c2=O)[nH]c1=O	-1	-3%	16µM*	-5	3.5µM*
COc1ccccc1-n1cc(-c2ccc([N+](=O)[O-])cc2)[nH]c1=S	-2	?	-22%	-6	1.6µM*
SMILES	Coupling enz	ELG1 DNA repair	Gal4-VP16 FLuc	TSHR antag	RORgamma inh
CCOC(=O)c1sc(NC(=S)NC(=O)c2ccc(OC)cc2)nc1C	1	?	5µM*	195	6.3µM*
Cc1ccc(/C=C/C(=O)c2ccccc(=O)c2O)c(C)c1	-5	-27%	?	-4	7.1µM*
CCc1cc[n+](C2=C([O-])c3ccccc3C(=O)/C2=N\S(=O)(=O)c2cccs2)cc1	-55*	16µM*	16µM*	5	3.5µM*
CC1OC(Oc2c(-c3cc(O)c(O)c(O)c3)oc3cc(O)cc(O)c3c2=O)C(O)C(O)C1O (stereo not drawn)	-47*	-12%	-12%	-5	18%
CC1CN(C(=S)Nc2cccc(Cl)c2Cl)CC(C)O1 (stereo not drawn)	0	-7%	?	-3	18µM*
COc1ccc(C2C=C(C34CC5CC(CC(C5)C3)C4)NC(=S)N2)cc1 (stereo not drawn)	1	1%	1.6µM*	-18	0.79µM*
O=C(NCc1ccc2c(c1)OCO2)c1nc(S(=O)(=O)Cc2ccccc2)ncc1Cl	·	-12%	?	-11	?
COc1ccc(Cn2c(SCc3ccc(C)cc3)nc3cc(OC)c(OC)cc3c2=N)cc1Cl	-7	?	1.4µM*	-10	4µM*
Oc1ccccc1/C=N/n1c(-c2ccccc2)n[nH]c1=S	-1	-2%	-20%	-15	11µM*
O=C(NC(=S)Nc1ccc(Cl)cn1)C(c1ccccc1)c1ccccc1	-1	?	4µM*	10	4µM*
Cc1ccc(NC(=O)c2ccco2)c(NC(=O)c2ccc(Cl)cc2)c1	0	-7%	10%	-7	?
c1ccc([C@@H]2CN3CCSC3=N2)cc1	1	·	-7%[17 µM]	·	-25%[16.9 µM]
CCN(CC)c1ccc(/C=N/NC(=S)NCc2ccc(OC)cc2)cc1	2	?	1.4µM*	33	0.89µM*
COCCNc1nnc(SCC(=O)Nc2sc3c(c2C(=O)c2ccccc2)CCCC3)s1	-10	?	?	-1	16µM*
CC(C)CN(C(=O)COC(=O)Cc1cccc2ccccc12)c1c(N)n(Cc2ccccc2)c(=O)[nH]c1=O	·	-9%	·	-5	·
O=C(CCc1ccccc1)NCCc1ccc(F)cc1	3	20%	15%	46	12%
CC(=O)c1ccc(S(=O)(=O)NCCC(=O)OCC(=O)N2CCCC2=O)cc1	·	14%	·	-1	·
CN(C)C(CNC(=O)c1c(F)cccc1Cl)c1ccco1 (stereo not drawn)	0	11%	3%	-2	-3%
Cc1ccc(-c2nnn(C/C(N)=N/O)n2)cc1	-3	?	2.8µM*	11	2.8µM*
CCCCC(=O)Nc1nc2c(s1)COc1ccccc1-2	1	?	-13%	-2	?
Cc1ccccc1S(=O)(=O)N1CCN(C)CC1	1	-11%	4%	-3	-8%
Cc1ccc(NCc2ccc([N+](=O)[O-])s2)cc1	-2	-23%	25%	2	5%
CCCCN(CCCC)C(=O)CSc1nnc2n(C)c(=O)c3c4c(sc3n12)CCCC4	-1	10%	4.5µM*	1	?
Cc1cc(C)cc(NC(=S)/C(=C(\[O-])c2ccc(Cl)cc2Cl)[n+]2ccccc2)c1	0	-14%	9%	-11	2%
O=C(c1cc(-c2ccc(Cl)cc2Cl)on1)N1CCN(C(=O)c2ccco2)CC1	·	?	-2%	2	1%
COc1ccc(Br)c(OC)c1C(=O)NC(=O)Nc1nc(C)cc(C)n1	-31*	-2%	1%	-7	0%
CCOc1ccc(N(CC(=O)NC2CCCCC2)C(=O)CSc2nnc(COc3ccccc3)o2)cc1	-2	18µM*	-28%	-1	39%
